Laboratory results from PubChem BioAssay (NCATS).
Inconclusive results are not listed. The source made the active and inactive calls. Calls follow the shape of the dose curve; as a rule, active = well fitted curve in the direction sought with a large enough effect; inconclusive = small, poorly fitted or top-dose-only effect, or another doubt; inactive = no such curve, though single readings can be large; an effect the other way counts as inactive or inconclusive.

Experiments:
[1] = qHTS of pediatric cancer cell lines to identify multiple opportunities for drug repurposing: Primary screen for OHS-50 cells (AID 1347103); also: nearly all actives have a fitted effect of over 40% in size
In short: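 Cells (500-1,000/well) rested 5 h, then received compounds for 48 h; metabolically active cells were measured by CellTiter-Glo luminescence. Final concentrations spanned up to 46 µM (MIPE, 11-point) or 0.59 nM-46 µM (NPC, 8-point) in primary screens, 11-point in follow-ups.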

[2] = qHTS of pediatric cancer cell lines to identify multiple opportunities for drug repurposing: Primary screen for RD cells (AID 1347104); also: nearly all actives have a fitted effect of over 55% in size
In short: (§1)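 CRCs from 8- or 11-point titrations (lowest final 0.59 nM NPC, 0.78 nM MIPE). Cell viability: CellTiter-Glo after 48 h incubation, 15 min room-temperature development, luminescence imaging.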

[3] = qHTS of pediatric cancer cell lines to identify multiple opportunities for drug repurposing: Primary screen for MG 63 (6-TG R) cells (AID 1347105); also: nearly all actives have a fitted effect of over 50% in size
In short: as §1

[4] = qHTS of pediatric cancer cell lines to identify multiple opportunities for drug repurposing: Primary screen for Rh30 cells (AID 1347107); also: nearly all actives have a fitted effect of over 75% in size
In short: (§2)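 Viability after 48 h compound treatment at 37C, 500-1,000 cells/well, read as ATP luminescence with CellTiter-Glo. Primary screens used 11-point (MIPE, 0.78 nM-46 µM) or 8-point (NPC, 0.59 nM-46 µM) final concentrations; follow-up screens used 11-point dilutions.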

[5] = qHTS of pediatric cancer cell lines to identify multiple opportunities for drug repurposing: Primary screen for Rh41 cells (AID 1347108); also: nearly all actives have a fitted effect of over 70% in size
In short: as §1

[6] = qHTS of pediatric cancer cell lines to identify multiple opportunities for drug repurposing: Confirmatory screen for NB1643 cells (AID 1347109); also: nearly all actives have a fitted effect of over 45% in size
In short: as §2

[7] = qHTS of pediatric cancer cell lines to identify multiple opportunities for drug repurposing: Confirmatory screen for A673 cells (AID 1347110); also: nearly all actives have a fitted effect of over 65% in size
In short: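 Cells plated at 500-1,000/well were treated five hours later with multi-point dilutions up to 46 µM final. After two days, CellTiter-Glo was added and luminescence read.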

[8] = qHTS of pediatric cancer cell lines to identify multiple opportunities for drug repurposing: Confirmatory screen for SK-N-MC cells (AID 1347111);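 also: cells exposed to compound for 48 h before the readout; nearly all actives have a fitted effect of over 70% in size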
In short: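 SK-N-MC cells at 500-1,000 cells/well in growth media were pre-incubated 5 h, then exposed to compounds at 11-point dilutions for 48 h at 37 degrees C, 5% CO2. Viability was read as CellTiter-Glo luminescence.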

[9] = qHTS of pediatric cancer cell lines to identify multiple opportunities for drug repurposing: Confirmatory screen for BT-12 cells (AID 1347112); also: nearly all actives have a fitted effect of over 55% in size
In short: as §2

[10] = qHTS of pediatric cancer cell lines to identify multiple opportunities for drug repurposing: Confirmatory screen for DAOY cells (AID 1347114); also: nearly all actives have a fitted effect of over 65% in size
In short: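 Viability measured as metabolically active cells via CellTiter-Glo luminescence following 48 hours of compound exposure, 11-point dilutions in confirmatory testing. 500-1,000 cells/well plated 5 hours before dosing; controls were DMSO and 2.3 µM bortezomib.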

[11] = qHTS of pediatric cancer cell lines to identify multiple opportunities for drug repurposing: Confirmatory screen for NB-EBc1 cells (AID 1347115); also: nearly all actives have a fitted effect of over 45% in size
In short: as §2

[12] = qHTS of pediatric cancer cell lines to identify multiple opportunities for drug repurposing: Confirmatory screen for BT-37 cells (AID 1347117); also: nearly all actives have a fitted effect of over 55% in size
In short: as §2

[13] = qHTS of pediatric cancer cell lines to identify multiple opportunities for drug repurposing: Confirmatory screen for TC32 cells (AID 1347118); also: nearly all actives have a fitted effect of over 65% in size
In short: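 Luminescent CellTiter-Glo read-out of metabolically active TC32 cells after 48 h compound exposure. Primary: MIPE 11-point, 0.78 nM–46 µM; NPC 8-point, 0.59 nM–46 µM. Confirmatory: 11-point dilutions.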

[14] = qHTS of pediatric cancer cell lines to identify multiple opportunities for drug repurposing: Confirmatory screen for MG 63 (6-TG R) cells (AID 1347119); also: nearly all actives have a fitted effect of over 55% in size
In short: as §2

[15] = qHTS of pediatric cancer cell lines to identify multiple opportunities for drug repurposing: Confirmatory screen for control Hh wild type fibroblast cells (AID 1347121); also: nearly all actives have a fitted effect of over 70% in size
In short: as §2

[16] = qHTS of pediatric cancer cell lines to identify multiple opportunities for drug repurposing: Confirmatory screen for U-2 OS cells (AID 1347122); also: nearly all actives have a fitted effect of over 65% in size
In short: as §2

[17] = qHTS of pediatric cancer cell lines to identify multiple opportunities for drug repurposing: Confirmatory screen for Rh41 cells (AID 1347123); also: nearly all actives have a fitted effect of over 60% in size
In short: as §2

[18] = qHTS of pediatric cancer cell lines to identify multiple opportunities for drug repurposing: Confirmatory screen for RD cells (AID 1347124)
In short: as §2

[19] = qHTS of pediatric cancer cell lines to identify multiple opportunities for drug repurposing: Confirmatory screen for Rh18 cells (AID 1347125); also: nearly all actives have a fitted effect of over 55% in size
In short: as §2

[20] = qHTS of pediatric cancer cell lines to identify multiple opportunities for drug repurposing: Primary screen for control Hh wild type fibroblast cells (AID 1347106); also: nearly all actives have a fitted effect of over 55% in size
In short: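 Cells (500-1,000/well) in growth media were settled 5 h at 37 degrees C, then given compounds for 48 h. Viability was read as CellTiter-Glo luminescence. Primary runs used MIPE at 11 points (0.78 nM-46 µM) and NPC at 8 points (0.59 nM-46 µM); follow-ups used 11 points.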

Measured: Potency
Potency is read from the fitted curve at half-maximal effect.

CC1=C(O)C(=O)C=C2C1=CC=C1[C@@]2(C)CC[C@@]2(C)[C@@H]3C[C@](C)(C(=O)O)CC[C@]3(C)CC[C@]12C
active: [1] 2430 nM | [2] 1320 nM | [3] 935 nM | [4] 4690 nM | [5] 1480 nM | [6] 2080 nM | [7] 1310 nM | [8] 1170 nM | [9] 3290 nM | [10] 1650 nM | [11] 2610 nM | [12] 4650 nM | [13] 1310 nM | [14] 2330 nM | [15] 4140 nM | [16] 928 nM | [17] 1470 nM | [18] 1170 nM | [19] 2330 nM

C[C@@H]1O[C@@H](O[C@@H]2C=C3CC[C@@H]4[C@@H](CC[C@]5(C)[C@H](c6ccc(=O)oc6)CC[C@@]45O)[C@@]3(C)CC2)[C@H](O)[C@H](O)[C@H]1O
active: [1] 17.2 nM | [2] 7.4 nM | [3] 4.7 nM | [5] 23.5 nM | [6] 82.7 nM | [7] 52.2 nM | [8] 32.9 nM | [9] 41.4 nM | [10] 7.4 nM | [11] 26.1 nM | [12] 13.1 nM | [13] 23.3 nM | [14] 7.4 nM | [16] 16.5 nM | [17] 16.5 nM | [18] 16.5 nM

CC(=O)[O][Hg][c]1ccccc1
active: [1] 4900 nM | [2] 944 nM | [3] 2660 nM | [4] 2660 nM | [5] 1060 nM | [6] 1470 nM | [7] 1040 nM | [8] 827 nM | [9] 4650 nM | [11] 5850 nM | [12] 2330 nM | [13] 827 nM | [14] 4140 nM | [15] 13100 nM | [19] 4650 nM

CC(C)[C@]12O[C@@H]1[C@@H]1O[C@]13[C@]1(O[C@H]1C[C@@H]1C4=C(CC[C@@]13C)C(=O)OC4)[C@H]2O
active: [1] 1 nM | [2] 1 nM | [5] 52600 nM | [7] 92.8 nM | [8] 46.5 nM | [9] 36.9 nM | [10] 208 nM | [12] 36.9 nM | [13] 73.7 nM | [14] 32.9 nM | [16] 73.7 nM | [17] 26.1 nM | [18] 52.2 nM | [19] 82.7 nM
inactive: [20] | [4] | [15]

CCCN(CCC)c1c([N+](=O)[O-])cc(S(N)(=O)=O)cc1[N+](=O)[O-]
inactive: [20]
active: [1] 28200 nM | [2] 38600 nM | [3] 48600 nM | [5] 38600 nM

N#C[C@H](O[C@@H]1O[C@H](CO[C@@H]2O[C@H](CO)[C@H](O)[C@H](O)[C@H]2O)[C@H](O)[C@H](O)[C@H]1O)c1ccccc1
inactive: [20]
active: [1] 21700 nM | [2] 33200 nM

O=S(=O)(F)Cc1ccccc1
inactive: [1] | [2] | [20] | [4] | [5]

CC[C@@]1(O)C(=O)OCc2c1cc1n(c2=O)Cc2cc3ccccc3nc2-1
active: [1] 19.3 nM | [2] 743 nM | [3] 59 nM | [5] 209 nM | [6] 131 nM | [7] 46.5 nM | [8] 29.3 nM | [9] 827 nM | [10] 4650 nM | [11] 65.7 nM | [12] 36.9 nM | [13] 18.5 nM | [14] 73.7 nM | [16] 1040 nM | [17] 369 nM | [18] 465 nM | [19] 827 nM

O=C(Nc1ccncc1)C(=O)c1cn(Cc2ccc(Cl)cc2)c2ccccc12
inactive: [20] | [4]
active: [1] 86.3 nM | [2] 46.9 nM | [5] 74.3 nM | [6] 465 nM | [7] 414 nM | [8] 329 nM | [10] 293 nM | [12] 827 nM | [13] 233 nM | [14] 369 nM | [16] 465 nM | [17] 465 nM | [18] 414 nM

Cc1c(C(=O)c2cccc3ccccc23)c2cccc3c2n1[C@H](CN1CCOCC1)CO3
active: [1] 13700 nM | [2] 29600 nM | [3] 23500 nM | [5] 20900 nM

Nc1c(Cl)c(Cl)c(Cl)c(Cl)c1Cl
inactive: [1] | [2] | [3] | [4] | [5]

COc1ccc2c(c[n+](C)c3c4cc5c(cc4ccc23)OCO5)c1OC
active: [1] 8630 nM | [2] 10500 nM | [20] 26400 nM | [4] 20900 nM | [5] 10500 nM

CCc1c(C(=O)C(N)=O)c2c(OCC(=O)O)cccc2n1Cc1ccccc1
inactive: [1] | [2] | [20] | [4] | [5]

CCNC(=O)C[C@@H]1N=C(c2ccc(Cl)cc2)c2cc(OC)ccc2-n2c(C)nnc21
inactive: [20]
active: [1] 1530 nM | [2] 1180 nM | [3] 469 nM | [5] 5900 nM

CC1(N2CCC(n3c([C@@H]4CCCNC4)nc4ccccc43)CC2)CCCCCCC1
inactive: [3] | [4] | [5]
active: [1] 24300 nM | [2] 13200 nM

O=[N+]([O-])c1c(Cl)c(Cl)cc(Cl)c1Cl
active: [8] 38000 nM
not listed: [6] | [7] | [11] | [12] | [13]
inactive: all other assays above
